Inconclusive results are not listed. Calls of active or inactive are those of the source. The call rests on the fitted dose curve; in most records, active means well fitted curve in the direction sought with a large enough effect; inconclusive means small, poorly fitted or top-dose-only effect, or another doubt; inactive means no such curve, though single readings can be large; an effect the other way counts as inactive or inconclusive.
Key:
[1] = qHTS of pediatric cancer cell lines to identify multiple opportunities for drug repurposing: Primary screen for BT-12 cells (AID 1347101); further: nearly all actives have a fitted effect of over 25% in size; further: potency means the concentration at half of the fitted maximal effect
Outline: (§1)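 Cells (500-1,000/well) rested 5 h, then received compounds for 48 h; metabolically active cells were measured by CellTiter-Glo luminescence. Final concentrations spanned up to 46 µM (MIPE, 11-point) or 0.59 nM-46 µM (NPC, 8-point) in primary screens, 11-point in follow-ups.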

[2] = qHTS of pediatric cancer cell lines to identify multiple opportunities for drug repurposing: Primary screen for Rh18 cells (AID 1347102); further: nearly all actives have a fitted effect of over 65% in size; further: potency means the concentration at half of the fitted maximal effect
Outline: (§2)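 Viability after 48 h compound treatment at 37C, 500-1,000 cells/well, read as ATP luminescence with CellTiter-Glo. Primary screens used 11-point (MIPE, 0.78 nM-46 µM) or 8-point (NPC, 0.59 nM-46 µM) final concentrations; follow-up screens used 11-point dilutions.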

[3] = qHTS of pediatric cancer cell lines to identify multiple opportunities for drug repurposing: Primary screen for OHS-50 cells (AID 1347103); further: nearly all actives have a fitted effect of over 40% in size; further: potency means the concentration at half of the fitted maximal effect
Outline: as §1

[4] = qHTS of pediatric cancer cell lines to identify multiple opportunities for drug repurposing: Primary screen for RD cells (AID 1347104); further: nearly all actives have a fitted effect of over 55% in size; further: potency means the concentration at half of the fitted maximal effect
Outline: (§3)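 Primary screen of approved and investigational compounds on cells in growth media at 37 degrees C, 5% CO2. MIPE set at 11-point and NPC set at 8-point dilutions; viability scored by ATP-based luminescence at 48 hours.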

[5] = qHTS of pediatric cancer cell lines to identify multiple opportunities for drug repurposing: Primary screen for MG 63 (6-TG R) cells (AID 1347105); further: nearly all actives have a fitted effect of over 50% in size; further: potency means the concentration at half of the fitted maximal effect
Outline: as §3

[6] = qHTS of pediatric cancer cell lines to identify multiple opportunities for drug repurposing: Primary screen for Rh30 cells (AID 1347107); further: nearly all actives have a fitted effect of over 75% in size; further: potency means the concentration at half of the fitted maximal effect
Outline: as §2

[7] = qHTS of pediatric cancer cell lines to identify multiple opportunities for drug repurposing: Primary screen for Rh41 cells (AID 1347108); further: nearly all actives have a fitted effect of over 70% in size; further: potency means the concentration at half of the fitted maximal effect
Outline: as §3

[8] = qHTS of pediatric cancer cell lines to identify multiple opportunities for drug repurposing: Confirmatory screen for NB1643 cells (AID 1347109); further: nearly all actives have a fitted effect of over 45% in size; further: potency means the concentration at half of the fitted maximal effect
Outline: as §2

[9] = qHTS of pediatric cancer cell lines to identify multiple opportunities for drug repurposing: Confirmatory screen for SK-N-MC cells (AID 1347111); settings: SK-N-MC cell viability;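 further: potency means the concentration at half of the fitted maximal effect; cells exposed to compound for 48 h before the readout; nearly all actives have a fitted effect of over 70% in size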
Outline: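 SK-N-MC cells at 500-1,000 cells/well in growth media were pre-incubated 5 h, then exposed to compounds at 11-point dilutions for 48 h at 37 degrees C, 5% CO2. Viability was read as CellTiter-Glo luminescence.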

[10] = qHTS of pediatric cancer cell lines to identify multiple opportunities for drug repurposing: Confirmatory screen for BT-12 cells (AID 1347112); further: nearly all actives have a fitted effect of over 55% in size; further: potency means the concentration at half of the fitted maximal effect
Outline: as §2

[11] = qHTS of pediatric cancer cell lines to identify multiple opportunities for drug repurposing: Confirmatory screen for LAN-5 cells (AID 1347113); further: nearly all actives have a fitted effect of over 65% in size; further: potency means the concentration at half of the fitted maximal effect
Outline: as §2

[12] = qHTS of pediatric cancer cell lines to identify multiple opportunities for drug repurposing: Confirmatory screen for NB-EBc1 cells (AID 1347115); further: nearly all actives have a fitted effect of over 45% in size; further: potency means the concentration at half of the fitted maximal effect
Outline: as §2

[13] = qHTS of pediatric cancer cell lines to identify multiple opportunities for drug repurposing: Confirmatory screen for BT-37 cells (AID 1347117); settings: BT-37 pediatric cancer cells, viability; further: potency means the concentration at half of the fitted maximal effect; nearly all actives have a fitted effect of over 55% in size
Outline: as §2

[14] = qHTS of pediatric cancer cell lines to identify multiple opportunities for drug repurposing: Confirmatory screen for TC32 cells (AID 1347118); settings: TC32 Ewing sarcoma cells viability qHTS; further: potency means the concentration at half of the fitted maximal effect; nearly all actives have a fitted effect of over 65% in size
Outline: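 Luminescent CellTiter-Glo read-out of metabolically active TC32 cells after 48 h compound exposure. Primary: MIPE 11-point, 0.78 nM–46 µM; NPC 8-point, 0.59 nM–46 µM. Confirmatory: 11-point dilutions.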

[15] = qHTS of pediatric cancer cell lines to identify multiple opportunities for drug repurposing: Confirmatory screen for MG 63 (6-TG R) cells (AID 1347119); further: nearly all actives have a fitted effect of over 55% in size; further: potency means the concentration at half of the fitted maximal effect
Outline: as §2

[16] = qHTS of pediatric cancer cell lines to identify multiple opportunities for drug repurposing: Confirmatory screen for control Hh wild type fibroblast cells (AID 1347121); further: nearly all actives have a fitted effect of over 70% in size
Outline: as §2

[17] = qHTS of pediatric cancer cell lines to identify multiple opportunities for drug repurposing: Confirmatory screen for DAOY cells (AID 1347114); further: nearly all actives have a fitted effect of over 65% in size; further: potency means the concentration at half of the fitted maximal effect
Outline: (§4)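 Viability measured as metabolically active cells via CellTiter-Glo luminescence following 48 hours of compound exposure, 11-point dilutions in confirmatory testing. 500-1,000 cells/well plated 5 hours before dosing; controls were DMSO and 2.3 µM bortezomib.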

[18] = qHTS of pediatric cancer cell lines to identify multiple opportunities for drug repurposing: Primary screen for control Hh wild type fibroblast cells (AID 1347106)
Outline: as §2

[19] = qHTS of pediatric cancer cell lines to identify multiple opportunities for drug repurposing: Confirmatory screen for SJ-GBM2 cells (AID 1347116); further: nearly all actives have a fitted effect of over 60% in size; further: potency means the concentration at half of the fitted maximal effect
Outline: as §4

[20] = qHTS of pediatric cancer cell lines to identify multiple opportunities for drug repurposing: Confirmatory screen for U-2 OS cells (AID 1347122); further: nearly all actives have a fitted effect of over 65% in size; further: potency means the concentration at half of the fitted maximal effect
Outline: as §2

Measured: Potency

CC(C(=O)O)c1ccc(C(=O)c2cccs2)cc1 (stereo not drawn)
inactive: [1] | [2] | [3] | [4] | [5] | [6] | [7]

O=C(CS)Nc1ccccc1
active: [7] 21.1 µM
inactive: [1] | [2] | [3] | [5] | [6]

[O-][n+]1ccccc1SSc1cccc[n+]1[O-]
active: [1] 0.12 µM | [2] 0.517 µM | [3] 0.338 µM | [4] 0.0731 µM | [5] 0.184 µM | [8] 1.15 µM | [9] 0.456 µM | [10] 3.23 µM | [11] 0.288 µM | [12] 2.57 µM | [13] 0.811 µM | [14] 1.29 µM
inactive: [15] | [16]

N=C1N=C(N)c2cc3ccccc3cc21
active: [1] 25.2 µM | [2] 48.6 µM | [3] 17.8 µM | [4] 34.4 µM | [5] 24.3 µM | [7] 30.6 µM | [8] 33.9 µM | [9] 17 µM | [11] 38 µM | [17] 42.7 µM | [13] 38 µM | [14] 17 µM | [15] 19.1 µM

CN(C)[C@@H]1C(=O)C(C(=O)NCN2CCCC2)=C(O)[C@@]2(O)C(=O)C3=C(O)c4c(O)cccc4[C@@](C)(O)C3C[C@@H]12 (stereo partly drawn)
inactive: [1] | [2] | [3] | [4] | [5] | [6] | [7]

CCCCCCCCCCCCCCCC(=O)OC(C)C
inactive: [1] | [2] | [3] | [4] | [5] | [6] | [7]

C[N+]1(C)[C@@H]2CC(OC(=O)[C@H](CO)c3ccccc3)C[C@H]1[C@@H]1O[C@@H]12 (stereo partly drawn)
inactive: [1] | [2] | [3] | [4] | [5] | [6] | [7]

Cc1c(Nc2ncccc2C(=O)O)cccc1C(F)(F)F
inactive: [1] | [2] | [3] | [4] | [6] | [7]

c1ccc2sc(SSc3nc4ccccc4s3)nc2c1
inactive: [1] | [2] | [3] | [4] | [5] | [6] | [7]

COC(=O)Nc1nc2ccc(C(=O)C3CC3)cc2[nH]1
active: [1] 2.19 µM | [3] 1.1 µM | [9] 1.04 µM | [10] 16.5 µM | [13] 2.33 µM | [14] 1.17 µM | [15] 1.47 µM
inactive: [2] | [18] | [6] | [16]

CC(C(=O)O)c1ccc(C(=O)c2ccccc2)s1 (stereo not drawn)
inactive: [1] | [2] | [3] | [4] | [18] | [6] | [7]

O=C(O)c1ccccc1Nc1cccc(C(F)(F)F)c1
inactive: [1] | [2] | [3] | [4] | [5] | [6] | [7]

COC(=O)c1nc(Cl)c(Cl)nc1N
active: [1] 2.19 µM | [2] 23.7 µM | [3] 0.872 µM | [4] 5.96 µM | [5] 8.41 µM | [6] 21.1 µM | [7] 3.76 µM | [8] 3.69 µM | [9] 1.17 µM | [10] 2.08 µM | [11] 3.29 µM | [17] 1.65 µM | [12] 16.5 µM | [19] 2.08 µM | [13] 1.47 µM | [14] 2.33 µM | [15] 2.93 µM | [20] 2.61 µM

CC1(C)S[C@@H]2[C@H](NC(=O)[C@H](N)c3ccccc3)C(=O)N2[C@H]1C(=O)O
inactive: [1] | [2] | [3] | [4] | [5] | [6] | [7]

CCCCCCCCCCCCCCCCCC(=O)O
inactive: [1] | [2] | [3] | [4] | [5] | [6] | [7]

N=C(N)N
inactive: [1] | [2] | [3] | [4] | [5] | [6] | [7]

COc1ccnc2c1CCCCC2S(=O)c1nc2ccccc2[nH]1 (stereo not drawn)
inactive: [1] | [2] | [3] | [4] | [5] | [6] | [7]

Nc1cc(-c2ccncc2)c[nH]c1=O
inactive: [1] | [2] | [3] | [4] | [5] | [6] | [7]

CN(C)c1ccc(N=NS(=O)(=O)O)cc1
inactive: [2] | [3] | [4] | [5] | [18] | [6] | [7]

Cc1nc2ccccc2n1Cc1ccc(Cl)cc1
active: [3] 3.47 µM
inactive: [2] | [4] | [5] | [18] | [6]

CC(N)C(=O)OC(C)(C)Cc1ccc(Cl)cc1 (stereo not drawn)
inactive: [1] | [2] | [4] | [5] | [6] | [7]

Clc1ccccc1-c1nc(-c2ccncc2)no1
inactive: [2] | [4] | [5] | [6] | [7]

CCCC(=O)OC[C@@H](OC(=O)CCC)[C@@H](OC(=O)CCC)[C@H](Cn1c2nc(=O)[nH]c(=O)c-2nc2cc(C)c(C)cc21)OC(=O)CCC
active: [1] 27.6 µM
inactive: [5] | [18] | [6]

CCCSc1ccc2nc(NC(=O)OC)[nH]c2c1
inactive: [6] | [16]
active: [1] 2.76 µM | [3] 0.872 µM | [5] 0.668 µM | [8] 2 µM | [9] 1.58 µM | [10] 25.1 µM | [11] 8.91 µM | [17] 1.26 µM | [13] 3.98 µM | [14] 0.355 µM | [15] 1.26 µM | [20] 1 µM

C#CC1(O)CC[C@H]2[C@@H]3CCC4=CCCC[C@@H]4[C@H]3CC[C@@]21C (stereo partly drawn)
active: [5] 21.1 µM
inactive: [2] | [4] | [6] | [7]

COC(=O)C1=C(C)NC(C)=C(C(=O)OCC(C)C)C1c1ccccc1[N+](=O)[O-] (stereo not drawn)
active: [3] 24.6 µM
inactive: [5] | [6]

CC(C)OC(=O)c1cc(C(=O)OC(C)C)cc([N+](=O)[O-])c1
inactive: [2] | [3] | [4] | [5] | [6] | [7]

Cc1cc(O)c2ccccc2c1O
inactive: [18]
active: [5] 26.6 µM

c1ccc(CCNc2nc(-c3ccccc3)cs2)cc1
inactive: [2] | [5] | [6] | [7]

Cc1[nH]cnc1CN1CCc2c(c3ccccc3n2C)C1=O
inactive: [1] | [2] | [4] | [5] | [18] | [6] | [7]

CCCOC(=O)c1ccc(O)cc1
inactive: [1] | [2] | [4] | [5] | [18] | [6] | [7]

Oc1c(Br)cc(Br)c2cccnc12
active: [1] 27.6 µM | [3] 15.5 µM | [4] 23.7 µM | [5] 21.1 µM | [8] 26.1 µM | [9] 1.17 µM | [11] 18.5 µM | [12] 26.1 µM | [13] 18.5 µM | [14] 1.65 µM | [15] 16.5 µM | [20] 14.7 µM
inactive: [19]

COc1cc(NC(C)CCCN)c2ncccc2c1 (stereo not drawn)
active: [3] 24.6 µM
inactive: [5] | [18] | [6]

CCCCCCOc1ccccc1C(N)=O
inactive: [2] | [4] | [5] | [6] | [7]

O=c1cc(-c2ccccc2)oc2ccccc12
inactive: [2] | [4] | [5] | [7]

Nc1ccc(O)c([N+](=O)[O-])c1
inactive: [2] | [3] | [4] | [5] | [18] | [6] | [7]

O=C1CN(/N=C/c2ccc([N+](=O)[O-])o2)C(=O)N1
inactive: [2] | [3] | [4] | [6]

Cc1c(C(=O)O)c(O)cc2c1C(=O)c1c(O)c([C@@H]3O[C@H](CO)[C@@H](O)[C@H](O)[C@H]3O)c(O)c(O)c1C2=O
inactive: [4] | [6]

Nc1ccc([N+](=O)[O-])cc1O
inactive: [2] | [6] | [7] | [8] | [10] | [11] | [17] | [12] | [19] | [15] | [16] | [20]
active: [14] 7.59 µM

O=c1[nH]c2ccccc2n1CCCN1CCN(C(c2ccccc2)c2ccccc2)CC1
inactive: [5] | [18] | [6]
active: [3] 15.5 µM

COC(=O)C1=C(C)NC(C)=C(C(=O)OCC(C)=O)C1c1ccccc1[N+](=O)[O-] (stereo not drawn)
inactive: [2] | [6] | [7]

CN1CCN(c2cc3c(nn2)Oc2ccccc2N3C)CC1
inactive: [1] | [2] | [4] | [5] | [18] | [6] | [7]

NC(=O)C(c1ccccc1)(c1ccccc1)[C@@H]1CCN(CCc2ccc3c(c2)CCO3)C1
inactive: [1] | [4] | [5] | [6] | [7]

COc1ccc(-c2cc(=S)ss2)cc1
inactive: [2] | [4] | [5] | [18] | [6] | [7]

Nc1nc2ccc([N+](=O)[O-])cc2s1
active: [3] 25.2 µM
inactive: [4] | [5] | [6] | [7]

C#C[C@]1(O)CC[C@H]2[C@@H]3CCc4cc(O)ccc4[C@H]3CC[C@@]21C
active: [3] 24.6 µM
inactive: [5] | [6]

O=Cc1ccc(O)c(O)c1O
inactive: [1] | [3] | [5] | [6] | [7]

Source: PubChem BioAssay (NCATS)
